Screens (PubChem)
BAZ2B block = qHTS Assay for Inhibitors of BAZ2B; Bromodomain adjacent to zinc finger domain protein 2B (Homo sapiens), Q9UIF8; Potency, µM (top dose mostly 114 µM), actives largely listed as inhibitors; AlphaScreen BAZ2B-H3K14Ac peptide displacement; 4.4% of 360,000 active; note: nearly all actives have a fitted effect of over 60% in size
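BAZ2B 50 nM plus b-H3(5-23)K14Ac 50 nM, PBS pH 7.4/0.01% Tween-20, 30 min RT; compound added (max 110 uM), 30 min RT; streptavidin donor/Ni-chelate acceptor beads 10 ug/mL final, 20 min dark; AlphaScreen read.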
HP1b binding inh = HTS for Inhibitors of HP1-beta Chromodomain Interactions with Methylated Histone Tails; Chromobox protein homolog 1 (Homo sapiens), P83916; AlphaScreen HP1-beta / biotin-H3K9me3 peptide binding; Potency, µM (titrated, usually from 114 µM), usual class: inhibitors; 0.56% of 390,000 active; AID 540317, 2011; note: nearly all actives have a fitted effect of over 70% in size
Target sequence (P83916 whole entry, looked up): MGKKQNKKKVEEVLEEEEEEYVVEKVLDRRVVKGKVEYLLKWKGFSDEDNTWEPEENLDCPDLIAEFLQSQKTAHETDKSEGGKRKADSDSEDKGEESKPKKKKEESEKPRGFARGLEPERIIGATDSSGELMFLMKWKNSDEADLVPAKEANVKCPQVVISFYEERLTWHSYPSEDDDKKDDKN
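HP1-beta protein (50 nM final) preincubated 30 min at room temperature with biotinylated H3(1-18)K9me3 peptide (50 nM) in PBS pH 7.4, 0.01% Tween-20, then compound added for 30 min. AlphaScreen streptavidin donor/nickel chelate acceptor beads (10 ug/mL final), 30 min dark, luminescence read.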
G9a inh = qHTS Assay for Inhibitors of Histone Lysine Methyltransferase G9a; G9a H3K9 monomethylation, AlphaScreen, 2 h; Potency, µM (highest dose often 102 µM), actives largely listed as inhibitors; 8.8% of 350,000 active; note: nearly all actives have a fitted effect of over 75% in size
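Compounds were preincubated with 20 nM G9a for 15 min, after which biotinylated H3K9 peptide (500 nM) and SAM (20 uM) started a 2 h room-temperature reaction. Monomethylated product was quantified by antibody-based AlphaScreen chemiluminescence.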
JMJD2A Tudor = qHTS Assay for Inhibitors of JMJD2A-Tudor Domain | 4.4% of 390,000 active | Lysine-specific demethylase 4A (Homo sapiens), O75164 | AID 504339, 2011 | Potency, µM (series often up to 114 µM), hits mostly inhibitors | AlphaScreen JMJD2A-Tudor / H3K4me3 peptide binding; note: nearly all actives have a fitted effect of over 50% in size
PLK1 PBD inh = qHTS for Inhibitors of PLK1-PDB (polo-like kinase 1 - polo-box domain): Primary Screen; Plk1 PBD binding of FITC phosphopeptide, fluorescence polarization; AID 720504, 2013; Potency, µM, actives largely listed as inhibitors; Serine/threonine-protein kinase PLK1 (Homo sapiens), P53350; 2.8% of 360,000 active; note: series mostly up to about 57 µM; nearly all actives have a fitted effect of over 65% in size
Target sequence (P53350 whole entry, looked up, the tested form may be a part): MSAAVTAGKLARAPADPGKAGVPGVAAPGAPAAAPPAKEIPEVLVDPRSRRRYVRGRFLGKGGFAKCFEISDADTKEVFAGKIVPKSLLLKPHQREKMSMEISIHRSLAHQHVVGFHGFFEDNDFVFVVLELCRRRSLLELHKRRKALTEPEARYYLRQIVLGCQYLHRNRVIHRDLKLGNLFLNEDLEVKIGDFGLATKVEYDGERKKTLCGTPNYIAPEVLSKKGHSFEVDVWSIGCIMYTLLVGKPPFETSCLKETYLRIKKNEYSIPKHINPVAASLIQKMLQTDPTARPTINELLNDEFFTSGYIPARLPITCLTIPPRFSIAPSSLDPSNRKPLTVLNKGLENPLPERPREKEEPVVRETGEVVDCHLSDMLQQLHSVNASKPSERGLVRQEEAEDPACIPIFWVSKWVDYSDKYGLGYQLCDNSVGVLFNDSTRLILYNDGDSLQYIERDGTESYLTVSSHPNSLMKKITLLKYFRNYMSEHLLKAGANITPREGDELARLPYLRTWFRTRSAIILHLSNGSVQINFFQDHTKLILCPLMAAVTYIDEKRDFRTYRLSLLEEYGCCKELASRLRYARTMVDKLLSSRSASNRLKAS
Sfp inh = qHTS Assay for Inhibitors of Bacillus subtilis Sfp phosphopantetheinyl transferase (PPTase) | Potency, µM, usual class: inhibitors | 4'-phosphopantetheinyl transferase ffp (Bacillus subtilis), Q9F4F7 | Biochemical Sfp PPTase activity, qHTS | 3.5% of 310,000 active | AID 1490, 2009;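 note: the enzyme is Sfp with the accession as filed and its product quenches rhodamine fluorescence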
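After 15 min at room temperature with compound, 15 nM Sfp received 5 uM rhodamine-CoA plus 12.5 uM BHQ-2-ybbR (50 mM Hepes pH 7.6, 10 mM MgCl2). Rate came from the fluorescence difference over 30 min, ex 525/em 598 nm.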
Each line names hits and unclear results; the compound was inactive in the other large screens. This is a sample that favours compounds with a hit; in the whole collection about 12% have one here. Calls come from the whole dose curve; as a rule, active = well fitted curve in the direction sought with a large enough effect; inconclusive = small, poorly fitted or top-dose-only effect, or another doubt; inactive = no such curve, though single readings can be large; an effect the other way counts as inactive or inconclusive.

CC(C)(C)c1ccc(C(=O)NC(=S)Nc2ccc(N3CCOCC3)cc2)cc1	none
COc1ccc(C(=O)CSc2nnc(COc3ccc(C#N)cc3)n2-c2ccccc2)cc1	none
Cc1cccc(Nc2nc(C)nc3c2oc2ccccc23)c1	BAZ2B block inconclusive, G9a inh 79µM, Sfp inh inconclusive
CCCCn1nc(C(=O)Nc2cc(C(F)(F)F)ccc2N2CCOCC2)ccc1=O	none (no result: Sfp inh)
CC(=O)NN1C(=O)/C(=C\c2ccc(O)cc2)SC1=S	G9a inh inconclusive
O=C(OCC(=O)N1CCCC1)c1cc(Cl)ccc1Cl	none
Cc1cccc(N2CCN(C(=O)C3CCN(C(=O)c4cc5sccc5n4C)CC3)CC2C)c1 (stereo unspecified)	BAZ2B block 35µM, JMJD2A Tudor inconclusive (no result: PLK1 PBD inh, Sfp inh)
Cc1ccccc1N(CC(=O)NCc1ccco1)C(=O)CCC(=O)Nc1nccs1	none
COc1cc(C)ccc1OCCSc1nc2ccc(NC(=O)c3ccccc3F)cc2s1	none (no result: PLK1 PBD inh, Sfp inh)
N#C/C(=C\c1ccc(O)c(O)c1)C(=O)c1ccc(O)c(O)c1	BAZ2B block 2.24µM, HP1b binding inh inconclusive, G9a inh 2.24µM, JMJD2A Tudor 0.708µM (no result: Sfp inh)
O=C(CN1CCN(S(=O)(=O)c2ccc(Cl)s2)CC1)N1CCOCC1	none
CN1C2CCC1CC(NC(=O)c1cc(Cl)cc3[nH]cnc13)C2 (stereo unspecified)	G9a inh inconclusive
COc1cc(/C=C2\SC(=S)N(NC(=O)c3cccnc3)C2=O)ccc1O	BAZ2B block 45µM, G9a inh inconclusive
CCOc1nc(NCCO)nc(Nc2cc(Cl)ccc2OC)n1	PLK1 PBD inh 27µM
Cc1cc(OCC(O)CN2CCN(c3ccccn3)CC2)cc(C)c1Cl (stereo unspecified)	BAZ2B block inconclusive, G9a inh 45µM, JMJD2A Tudor inconclusive
CC(=O)C(Cc1ccccc1)NC(=O)CN1CCc2ccccc2C1 (stereo unspecified)	none
CNC(=O)C(=O)Nc1c(O)c2ccccc2[nH]c1=O	Sfp inh 22µM (no result: G9a inh)
COc1ccccc1NC(=O)C(=N\O)/C(C)=N/O	G9a inh 10µM, JMJD2A Tudor inconclusive
COc1ccc([C@]23Cc4cc(OC)c(OC)cc4C(O2)c2c(cc(C)n(Cc4ccccc4)c2=O)O3)cc1	BAZ2B block 11µM (no result: HP1b binding inh, JMJD2A Tudor, PLK1 PBD inh)
COc1ccc(C(=O)NCCNc2nc3ccc(C)cc3cc2C#N)cc1	G9a inh 45µM, Sfp inh inconclusive
COc1cnn(-c2ccccc2)c(=O)c1SCc1ccc(Cl)cc1Cl	PLK1 PBD inh inconclusive, Sfp inh inconclusive
Cc1ccc(NC(=O)C(C)N=C2NS(=O)(=O)c3ccccc32)cc1F (stereo unspecified)	none
Cc1c(Cl)cccc1-c1ccc(C(=O)Nc2ccc(F)cc2)o1	BAZ2B block inconclusive (no result: PLK1 PBD inh, Sfp inh)
COC(=O)CN(c1ccc(OC)cc1OC)S(=O)(=O)c1ccccc1[N+](=O)[O-]	G9a inh 11µM, Sfp inh inconclusive
O=C(NNC(=O)C12CC3CC(CC(C3)C1)C2)c1ccncc1	G9a inh 40µM
Cc1cccc2sc(N(CCCN(C)C)C(=O)COc3ccccc3)nc12	G9a inh inconclusive, JMJD2A Tudor inconclusive (no result: PLK1 PBD inh, Sfp inh)
CCOc1ccc(NC(=O)c2nnn(-c3ccc(F)c(Cl)c3)c2C)cc1	none (no result: PLK1 PBD inh, Sfp inh)
Cc1ccccc1-c1nc(CNC(=O)Nc2ccccc2)c(C)o1	none (no result: PLK1 PBD inh, Sfp inh)
CN(C)CCCN(C(=O)COc1ccccc1)c1nc2ccc(F)cc2s1	G9a inh inconclusive (no result: BAZ2B block)
O=C(CN1CCN(Cc2ccccc2)CC1)N1CCCc2ccccc21	BAZ2B block 20µM, HP1b binding inh inconclusive, G9a inh inconclusive, JMJD2A Tudor 4.5µM, Sfp inh inconclusive
CCOC(=O)N1CCN(CC(O)COc2ccccc2C(C)C)CC1 (stereo unspecified)	none
O=C(CC1SC(=O)N(c2ccccc2)C1=O)Nc1ccccc1 (stereo unspecified)	G9a inh inconclusive, PLK1 PBD inh 10.6µM, Sfp inh inconclusive
Cc1ccc(S(=O)(=O)N(C)c2ccc(OC(=O)c3cc(=O)[nH]c4ccccc34)cc2)cc1	none (no result: BAZ2B block, G9a inh, Sfp inh)
CCn1c(SCC(=O)Nc2ccccc2C(=O)OC)nnc1-c1ccoc1C	none
C/C(CC(=O)Nc1ccc(N(C)C)cc1)=N\NC(=O)c1ccccc1O	BAZ2B block 35.5µM, G9a inh 50.1µM, JMJD2A Tudor 56.2µM
CN1CCc2c(sc(NC(=O)Cc3ccccc3)c2C#N)C1	G9a inh 44.7µM, PLK1 PBD inh inconclusive
CCOC(=O)[C@]12CCCC=C1N(Cc1cccc3ccccc13)C(=O)[C@H](CC(=O)NCCc1ccccc1OC)C2	none (no result: BAZ2B block, HP1b binding inh, G9a inh, JMJD2A Tudor, Sfp inh)
CCC(C)n1ncn(-c2ccc(N3CCN(c4ccc(OCC5COC(Cn6cncn6)(c6ccc(Cl)cc6Cl)O5)cc4)CC3)cc2)c1=O (stereo unspecified)	BAZ2B block inconclusive, G9a inh inconclusive, JMJD2A Tudor inconclusive
CCOC(=O)C1(C)CCCN(C(=O)c2ccc3ccccc3c2)C1 (stereo unspecified)	none (no result: BAZ2B block, HP1b binding inh, G9a inh, JMJD2A Tudor, Sfp inh)
COc1ccc(CN2C(=O)c3cccnc3C2=O)cc1S(=O)(=O)NCc1ccc(C)o1	BAZ2B block inconclusive, G9a inh inconclusive
Nc1[nH]c(C(=O)c2ccccc2)c(-c2cccnc2)c1C(=O)NCCc1ccc(Cl)cc1Cl	none (no result: BAZ2B block, HP1b binding inh, G9a inh, JMJD2A Tudor, Sfp inh)
N#CC(C#N)=Cc1cc2ccccc2nc1N1CCCCC1	BAZ2B block 40µM, G9a inh inconclusive, JMJD2A Tudor inconclusive, PLK1 PBD inh inconclusive
Cn1c(=O)n(C)c2cc(NS(=O)(=O)c3ccc(Cl)cc3)c(NCc3ccccc3)cc21	G9a inh 16µM, JMJD2A Tudor inconclusive (no result: PLK1 PBD inh, Sfp inh)
CCN(CC)S(=O)(=O)c1ccc(-n2cnnn2)c(C)c1	none
COc1cc(C(=O)OCCc2c(C)nc3nc[nH]n3c2=O)cc(OC)c1OC	none
COc1ccc(C2(CNC(=O)/C=C/c3ccco3)CCCC2)cc1OC	BAZ2B block inconclusive, G9a inh inconclusive, PLK1 PBD inh inconclusive, Sfp inh 22µM
Cc1cccc(OCCCC(=O)NC2CCCCC2)c1	none
CCc1cccc(OCC(=O)Nc2ccc(S(=O)(=O)Nc3ccccn3)cc2)c1	BAZ2B block inconclusive (no result: G9a inh)
Cc1ccc(NC(=O)COC(=O)CCC(=O)c2ccc(C(C)(C)C)cc2)c([N+](=O)[O-])c1	BAZ2B block inconclusive, HP1b binding inh inconclusive, G9a inh 11.2µM, JMJD2A Tudor inconclusive
CC(OC(=O)c1cccc(-n2cnnn2)c1)C(=O)Nc1ccc(N(C)C)cc1 (stereo unspecified)	G9a inh 7.08µM (no result: Sfp inh)
